27 compounds from PubChem BioAssay AID493035 (The Scripps Research Institute Molecular Screening Center, 2011) can be followed below.

In all, about 2,000 compounds went through this assay and about 45 (2%) were called active.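 How the source made its calls: active means inhibition above the mean of all tested compounds plus 3 SD (cut at about 49% in these data); inactive means the rest.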 The list comes from a sample in which actives are over-represented; it also holds similar structures and randomly drawn compounds.

The target in this test is Perilipin-5 (Homo sapiens) + 1-acylglycerol-3-phosphate O-acyltransferase ABHD5 (Homo sapiens) (UniProt Q00G26+Q8WTS1). The experiment in a line: ABHD5-PLIN5 interaction inhibitors, pilot screen, cell lysate, split luciferase complementation, luminescence, NIH validation set (AID 493035).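 Further: 0% = DMSO only wells while the 100% control is not stated.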 The following applies: split G. princeps luciferase complementation, lysates, 4 h; at 7.9 µM, stronger effect = higher value.
Chain of Perilipin-5 (Homo sapiens) + 1-acylglycerol-3-phosphate O-acyltransferase ABHD5 (Homo sapiens) (Q00G26 whole entry, looked up): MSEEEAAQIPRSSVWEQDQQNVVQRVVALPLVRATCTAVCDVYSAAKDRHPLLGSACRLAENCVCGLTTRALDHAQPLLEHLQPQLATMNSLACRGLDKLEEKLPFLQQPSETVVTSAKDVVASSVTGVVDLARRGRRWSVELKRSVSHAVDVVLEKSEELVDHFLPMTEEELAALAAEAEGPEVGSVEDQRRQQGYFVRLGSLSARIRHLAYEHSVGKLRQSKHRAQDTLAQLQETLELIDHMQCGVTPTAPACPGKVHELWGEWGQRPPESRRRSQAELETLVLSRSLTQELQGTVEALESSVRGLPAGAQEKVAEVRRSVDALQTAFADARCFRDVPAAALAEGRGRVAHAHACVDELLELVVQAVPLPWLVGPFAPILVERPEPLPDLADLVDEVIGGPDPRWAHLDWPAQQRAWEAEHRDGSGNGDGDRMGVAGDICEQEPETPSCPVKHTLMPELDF
Chain of Perilipin-5 (Homo sapiens) + 1-acylglycerol-3-phosphate O-acyltransferase ABHD5 (Homo sapiens) (Q8WTS1 whole entry, looked up): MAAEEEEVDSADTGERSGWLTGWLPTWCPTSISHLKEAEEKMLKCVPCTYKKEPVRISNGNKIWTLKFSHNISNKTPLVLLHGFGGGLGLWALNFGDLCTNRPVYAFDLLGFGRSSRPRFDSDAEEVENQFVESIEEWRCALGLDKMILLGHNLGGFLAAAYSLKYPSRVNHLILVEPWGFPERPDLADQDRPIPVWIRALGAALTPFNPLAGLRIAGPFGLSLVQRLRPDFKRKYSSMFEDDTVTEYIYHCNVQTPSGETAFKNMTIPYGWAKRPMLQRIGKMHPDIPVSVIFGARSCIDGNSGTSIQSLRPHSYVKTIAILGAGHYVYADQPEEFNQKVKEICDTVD
One may read the inhibition as the relative decrease from the control value, in per cent. Consider `O=C(CN1C(=O)/C(=C/c2cccc(Br)c2)SC1=S)Nc1cccnc1`, for which the inhibition is 52% (active). The result for `COc1ccccc1-c1ccc(/C=C2/C=C(CC(C)C)OC2=O)o1` reads 7.79% (inactive).

For `Cc1ccc(-c2nnc(-c3ccc4c(c3)OCO4)o2)cc1`, the inhibition was -9.18% (inactive). On to `CC(C)=CCC(C)(C)/C=N/NC(N)=O`, for which the inhibition is -11.2% (inactive). For `O=C(COc1ccc2ccc(=O)oc2c1)c1ccccc1`, the inhibition is -3.28% (inactive). For `NC(=O)c1c(-c2ccccc2)oc2ccc(O)cc12`, the inhibition was -5.91% (inactive).

As to `COc1ccc(C2=C(CN(C)C)C(c3ccccc3)c3ccccc3O2)cc1` (configuration not stated), the inhibition is 1.13% (inactive). Turning to `c1coc(-c2nnc3n2C2(CCCC2)Cc2ccccc2-3)c1`, the inhibition is -2.54% (inactive). Consider `COc1cccc(/C=C/C(=O)c2c(O)cc(C)oc2=O)c1O`, for which the inhibition is 44.4% (inactive). On to `COc1cc2c(cc1OC)/C(=C/c1ccc(Cl)cc1)C(=O)OC2`, for which the inhibition was 33.3% (inactive). In the case of `COc1ccc(/C=C/C(=O)c2cc3cccc(OC)c3oc2=O)cc1`, the inhibition was 69.5% (active). For the compound `COc1ccc(C)cc1S(=O)(=O)Nc1ccc(F)cc1`, the inhibition is 0.68% (inactive).

Consider `O=C(c1ccccc1F)c1cc2c(cc1[N+](=O)[O-])OCCO2`, for which the inhibition was 2.64% (inactive). In the case of `COc1ccc(C(=O)Nc2nc3ccccc3c(=O)[nH]2)cc1`, the inhibition was 0.27% (inactive). For the compound `S=C(NCc1ccccc1)NCc1cccc(CNC(=S)NCc2ccccc2)c1`, the inhibition is 10.2% (inactive). Take `COc1ccc(O)c(C(=O)/C=C/c2cc3ccccc3o2)c1`: the inhibition is 73.2% (active). Consider `CC1(c2ccccc2)CC(C)(C)N2C(=O)C(=O)c3cccc1c32` (configuration not stated), for which the inhibition was 59.8% (active). Turning to `OC[C@@H](O)[C@@H](O[C@H]1O[C@H](CO)[C@@H](O)[C@H](O)[C@H]1O)[C@H](O)[C@@H](O)CO`, the inhibition was -8.59% (inactive). Turning to `CSCCC(NC(=O)OC(C)(C)C)C(=O)Oc1ccc2c(=O)c(-c3ccc4c(c3)OCCO4)coc2c1` (configuration not stated), the inhibition is 69.1% (active).

Regarding `Cc1cc(=O)c2c(O)c(O)ccc2o1`, the inhibition was -3.3% (inactive).

Regarding `COCCOC(=O)C1=C(N)OC2=C(C(=O)CCC2)C1c1cccnc1` (configuration not stated), the inhibition is 0.01% (inactive). With `COc1cc(C2Nc3ccccc3NC3=C2C(=O)CC(c2ccc(OC)c(OC)c2)C3)ccc1O` (configuration not stated) the figure was 1.84% (inactive). For the compound `Cc1ccc(S(=O)(=O)n2ccnc2)cc1C`, the inhibition is -3.74% (inactive). Regarding `Cc1ccc(CSCC(=O)NCCCN2CCOCC2)cc1`, the inhibition was 2.33% (inactive). Regarding `C=CCn1c(SCC(=O)NC2CCCCC2)nc2ccccc2c1=O`, the inhibition is -1.42% (inactive).

In the case of `COc1ccc2oc(=O)c(C(=O)Nc3ccccc3-c3ccccc3)cc2c1`, the inhibition is -5.51% (inactive). With `CCCCNC(=O)NS(=O)(=O)c1ccc(C)cc1`, the inhibition was -4.64% (inactive).
